Screening data (PubChem BioAssay)
Only some compounds are listed: those with a hit (about 1.8% of all), similar ones and a draw of the others.
DENV2 CPE rescue = inhibitors of DENV2 cytopathic effect, primary screen, cell-based, plate reader, single concentration; AID 651640, 2012; CPE inhibition, % at 9.99 µM; DENV2-infected cells, cytopathic effect rescue; hit rate 1.7% among 350,000; in the data active = CPE inhibition above about 20%, passing the limit was not always enough; inconclusive = no clear call, values can overlap the other calls; tested in BHK-21 cells;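 also: 0% = median of neutral control wells and 100% = median of positive control wells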
ERAP1 HTS inh = human ERAP1 aminopeptidase inhibitors, primary screen, biochemical, single point, plate reader; recombinant ERAP1, Leu-AMC fluorescence, 60 min; hit rate 0.15% among 340,000; Endoplasmic reticulum aminopeptidase 1 (Homo sapiens), Q9NZ08; AID 652197, 2013; inhibition, % at 10.7 µM;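 active = mean replicate inhibition of at least 30%, or all replicates individually reaching that 30% level; inactive = mean below 30% and not every replicate reaching it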;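 also: 0% = neutral control wells and 100% = L-leucinethiol positive control wells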
MLL AF4-AF9 inh = inhibitors of AF4 peptide binding to AF9, primary screen, biochemical, AlphaScreen, biotin-AF4 peptide, FLAG-AF9, single point; Protein AF-9 (Homo sapiens), P42568; inhibition, % at 10 µM; hit rate 0.47% among 350,000;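 active = every replicate reaching a set inhibition limit, whatever the replicate mean, cut at about 25% in these data; inconclusive = mean inhibition reaches that limit but some replicates miss it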;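 also: 0% = plate neutral control median and 100% = total signal loss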
ERp5 inh = inhibitors of ERp5-driven insulin aggregation, primary screen, biochemical, turbidity, absorbance 650 nm, single point | inhibition, % at 9.99 µM | AID 651711, 2012 | Protein disulfide-isomerase A6 (Homo sapiens), Q15084 | hit rate 0.05% among 350,000 | 90 min;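 active = mean replicate inhibition above about 25%, with every replicate also reaching it, limit read from the data, passing the limit was not always enough; inconclusive = only one of those two criteria met; inactive = neither criterion met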
Target sequence (Q15084 whole entry, looked up): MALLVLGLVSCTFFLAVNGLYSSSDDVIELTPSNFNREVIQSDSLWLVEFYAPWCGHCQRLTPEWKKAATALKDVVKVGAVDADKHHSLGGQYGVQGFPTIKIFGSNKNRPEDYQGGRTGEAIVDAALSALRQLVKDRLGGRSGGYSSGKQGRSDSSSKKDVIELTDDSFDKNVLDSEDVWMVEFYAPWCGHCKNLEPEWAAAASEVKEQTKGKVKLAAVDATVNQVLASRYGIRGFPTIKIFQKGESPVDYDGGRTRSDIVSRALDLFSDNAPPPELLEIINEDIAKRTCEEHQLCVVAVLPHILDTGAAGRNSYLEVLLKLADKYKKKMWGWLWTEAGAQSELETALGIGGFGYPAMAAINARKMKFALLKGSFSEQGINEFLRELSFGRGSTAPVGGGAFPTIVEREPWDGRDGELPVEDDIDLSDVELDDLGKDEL
PDI turbidity = inhibitors of human PDI, primary screen, biochemical, turbidity, single point, plate reader | PDI insulin aggregation turbidity, A650, 90 min | inhibition, % at 10 µM | hit rate 0.052% among 350,000;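 active = mean inhibition across replicates of 30% or more, whatever share of single replicates reach that level; inconclusive = mean inhibition below 30% while every single replicate reaches 30%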
* = called active by the depositor; ? = inconclusive; . = not tested or not shown.

SMILES	DENV2 CPE rescue	ERAP1 HTS inh	MLL AF4-AF9 inh	ERp5 inh	PDI turbidity
CNC(=O)c1[nH]cnc1C(=O)Nc1ccc(C)cc1	-2	2	2	-3	-3
C[C@@H]1CN([C@@H](C)CO)C(=O)c2cc(NC(=O)CCCN(C)C)ccc2O[C@@H](C)CCCCO[C@@H]1CN(C)S(=O)(=O)c1ccccc1	31*	-1	2	0	.
Cn1c(=N)n(CC(=O)c2ccc(F)cc2)c2ccccc21	-6	2	0	1	4
N#C/C(=C\c1ccccc1OCc1ccc(C(=O)O)cc1)C(=O)Nc1ccc(O)cc1	-2	-5	-1	-1	51*
O=C(Cc1ccccc1)N1C[C@@H]2[C@H](c3ccccc31)[C@@H](CO)N2C(=O)C1CCCCC1	24*	-1	0	1	.
Cc1ccc(OCCOCCN2CCCC2)c(Br)c1	44*	-1	0	0	8
CCOC(=O)c1ccc2c(c1)n(CC)c(C)[n+]2CC	-8	14	-2	-4	-1
C[C@H]1CN([C@@H](C)CO)C(=O)c2cccc(NC(=O)Nc3cccc4ccccc34)c2O[C@@H]1CN(C)C(=O)Nc1ccc(C(F)(F)F)cc1	-8	-2	8	79*	.
O=C(NCC1CCCO1)c1ccc(S(=O)(=O)Nc2ccccc2F)cc1 (configuration not stated)	101*	0	-34	1	-1
Nc1[nH]c(C(=O)c2ccccc2)c(-c2cc(F)ccc2Br)c1C(=O)NCCc1c[nH]c2ccccc12	29*	-2	.	1	.
C[C@@H]1CCCCO[C@H](CN(C)C(=O)Cc2ccccc2)[C@@H](C)CN([C@@H](C)CO)C(=O)c2cc(NS(=O)(=O)c3cn(C)cn3)ccc2O1	31*	-1	-2	-2	.
COc1ccc2c3c(n(C)c2c1)[C@H](CO)N(CC1CC1)CC31CN(Cc2ccc(F)cc2)C1	13	2	31*	6	.
CCN(CC(=O)Nc1c(F)cccc1F)C(=O)/C=C/c1ccc2c(c1)OCO2	84*	-5	2	2	14
CCCc1cn(CC[C@H]2CC[C@@H](NC(=O)C3CCC3)[C@H](CO)O2)nn1	1	-2	-4	-3	.
O=C(NC1CCCC1)N1CC(=O)N2[C@H](C1)[C@@H](c1ccc(/C=C/c3ccccc3)cc1)[C@@H]2CO	-10	-1	25*	13	.
CCOc1ccc(NC(=O)Cc2ccc(S(=O)(=O)N3CCOCC3)s2)cc1OCC	65*	-3	3	4	-6
CN1C(=O)c2cccc(N(C)C)c2C1=O	-1	-1	-12	-1	-4
Cc1cccc(-n2nnnc2SCC(=O)NCC2(N3CCOCC3)CCCCC2)c1C	5	-5	1	-1	15
C[C@H](CO)N1C[C@H](C)[C@@H](CN(C)C(=O)C2CCC2)Oc2ncc(C#CCc3ccccc3)cc2C1=O	60*	1	0	4	.
CCCN(C)C[C@H]1OCCCC[C@H](C)Oc2ccc(NS(=O)(=O)c3ccccc3)cc2C(=O)N([C@H](C)CO)C[C@H]1C	?	1	4	-5	.
CCCNC(=O)N1CC2(CN(Cc3nccs3)C2)c2c([nH]c3cc(OC)ccc23)[C@@H]1CO	-8	-5	1	4	.
COc1cccc(NC(=O)N2C[C@H](O)COC[C@@H]3O[C@@H](CC(=O)NC4CCC4)CC[C@H]32)c1	5	0	-9	0	.
CC(C)CNC(=O)C1Nc2ccccc2C2C=CCC12 (configuration not stated)	63*	-4	6	-3	1
COc1ccc(COCC23N=C4SCCCN4[C@H](c4ccccc4O2)[C@H]3CO[Si](C)(C)C(C)(C)C)cc1	20	-1	2	0	.
COc1ccc2c3c(n(C)c2c1)[C@H](CO)N(C(=O)C1CCCC1)CC31CCN(C(=O)Nc2cccc(F)c2)CC1	28*	0	-1	-4	.
SMILES	DENV2 CPE rescue	ERAP1 HTS inh	MLL AF4-AF9 inh	ERp5 inh	PDI turbidity
O=C1C=C(c2ccc(F)c(Cl)c2)C[C@@H](c2ccc(F)cc2)C1	23*	-3	1	1	3
CCCN1[C@@H]2c3ccc(-c4ccncc4)c(=O)n3C[C@H]1[C@H](CO)[C@H]2C(=O)NCCc1cn(C)cn1	3	-2	-2	-2	.
C[C@@H]1CN([C@H](C)CO)C(=O)Cc2cc(NS(=O)(=O)c3ccc(Cl)cc3)ccc2O[C@@H]1CN(C)CC1CCCCC1	49*	-5	6	8	.
COc1ccc(CN(C)C[C@H]2OCCCC[C@H](C)Oc3ccc(NC(=O)C4CCCCC4)cc3C(=O)N([C@@H](C)CO)C[C@H]2C)cc1	5	2	1	3	.
COc1ccccc1C(=O)N1C[C@@H]2[C@H](c3ccccc31)[C@H](CO)N2C(=O)C1CCCCC1	-2	0	-3	2	.
Nc1ccc(C(=O)C(=O)c2ccc(N)cc2)cc1	-6	2	4	3	0
O=C(C1CCCC1)N1CCCCN2[C@H](CO)[C@H](c3ccc(C#CC4(O)CCCC4)cc3)[C@H]2C1	-5	3	1	-1	.
O=C(C[C@H]1C=C[C@@H](NC(=O)CN2CCOCC2)[C@H](CO)O1)NCc1cccc(F)c1	-1	1	1	4	.
C[C@H](CO)N1C[C@H](C)[C@@H](CN(C)Cc2cccnc2)Oc2ncc(-c3cccc(F)c3)cc2C1=O	0	-4	-1	-2	.
C[C@H]1CN([C@@H](C)CO)C(=O)c2cccc(NC(=O)CCCCCC(=O)Nc3ccccc3N)c2O[C@@H]1CN(C)C	23*	-1	2	-1	.
CCCC(=O)Nc1ccc2c(c1)OC[C@H](C)N(Cc1ccc(F)cc1)C[C@H](C)[C@@H](OC)CN(C)C2=O	10	.	0	7	.
CCCC(=O)Nc1ccc2c(c1)C(=O)N(C)[C@@H]1CC[C@@H](CC(=O)OC)O[C@@H]1CO2	0	.	.	.	.
CCCC#Cc1ccc([C@H]2[C@@H](CO)N3C(=O)CN(S(=O)(=O)c4ccccc4C)C[C@H]23)cc1	-2	0	-1	-2	.
COc1ccc(NC(=O)N(C)C[C@H]2Oc3ccc(NS(=O)(=O)c4ccccc4)cc3C(=O)N([C@H](C)CO)C[C@@H]2C)cc1	29*	2	-2	-3	4
C[C@@H]1CN([C@H](C)CO)C(=O)Cc2cc(NC(=O)Nc3ccc4c(c3)OCO4)ccc2O[C@H]1CN(C)C(=O)Nc1cccc2ccccc12	?	2	0	-3	.
CS(=O)(=O)N1C[C@@H](O)COC[C@H]2O[C@@H](CC(=O)NCc3ccccc3)CC[C@@H]21	-8	.	.	.	.
